PG9 binder – binders of HIV-1 gp120 antibody PG9, primary screen, biochemical, TR-FRET. TR-FRET gp120-PG9 antibody binding. inhibition, % at 6.7 µM. HIV-1 gp120 / PG9 antibody interaction. AID 624416, 2012. 360,000 compounds, 0.43% hits; in the data active means inhibition above about 8.5%
ZTA DNA inh – counter-screen for EBNA-1 inhibitors: inhibitors of Epstein-Barr virus ZTA; ZTA-DNA binding, fluorescence polarization; P03206; 320,000 compounds, 0.15% hits; inhibition, % at 11 µM; in the data active means inhibition above about 33%
Target sequence (P03206 whole entry, looked up): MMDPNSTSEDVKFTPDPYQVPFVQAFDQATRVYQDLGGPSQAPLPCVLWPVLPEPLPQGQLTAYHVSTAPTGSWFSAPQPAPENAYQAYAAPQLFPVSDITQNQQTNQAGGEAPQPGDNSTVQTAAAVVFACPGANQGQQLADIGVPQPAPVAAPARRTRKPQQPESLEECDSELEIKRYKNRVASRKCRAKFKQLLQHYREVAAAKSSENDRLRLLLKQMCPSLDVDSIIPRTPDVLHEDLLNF
NCF1 inh – p47phox/p22phox peptide binding inhibitors, primary screen, biochemical, uHTS, NADPH oxidase regulatory subunit | Neutrophil cytosol factor 1 (Homo sapiens), P14598 | fluorescence polarization, 2 h | 220,000 compounds, 0.53% hits | inhibition, % at 24.7 µM;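 active means inhibition above about 30%, limit read from the data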
Target sequence (P14598 whole entry, looked up): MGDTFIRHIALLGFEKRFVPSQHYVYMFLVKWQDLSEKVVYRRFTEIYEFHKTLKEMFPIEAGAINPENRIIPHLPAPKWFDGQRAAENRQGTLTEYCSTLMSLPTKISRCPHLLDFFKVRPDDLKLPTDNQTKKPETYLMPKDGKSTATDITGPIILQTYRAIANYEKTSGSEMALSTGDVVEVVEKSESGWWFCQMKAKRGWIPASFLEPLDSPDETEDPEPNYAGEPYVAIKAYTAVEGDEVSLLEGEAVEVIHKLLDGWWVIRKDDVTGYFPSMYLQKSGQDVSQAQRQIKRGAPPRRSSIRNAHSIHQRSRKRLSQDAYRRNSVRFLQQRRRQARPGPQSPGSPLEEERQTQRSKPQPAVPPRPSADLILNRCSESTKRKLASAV
EBNA-1 inh – EBNA-1 DNA-binding inhibitors, primary screen, biochemical, fluorescence polarization; inhibition, % at 14.8 µM; 300,000 compounds, 0.34% hits; AID 1950, 2009; in the data active means inhibition above about 28%
NR1D1 modulator – modulators of Rev-erb alpha DNA binding, primary screen, biochemical, FITC-DNA, fluorescence polarization, uHTS. Rev-erbα–FITC-DNA binding, 90 min. activity, % at 10 µM. AID 1259318, 2017. Nuclear receptor subfamily 1 group D member 1 (Homo sapiens), P20393. 370,000 compounds, 0.79% hits;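 active means activity above about 14%, limit read from the data; passing the limit was not always enough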
aDG glyco act – activators of alpha-DG glycosylation, primary screen, uHTS, Pro5-aDG cells, AlphaScreen | 360,000 compounds, 0.22% hits | activation, % at 10 µM | alpha-DG glycosylation AlphaScreen (IIH6); 0% Pro5, 100% B10-LARGE cell signal;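 active means activation of at least 8% versus controls, or a plate z-score of at least 8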;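 further: Pro5 are CHO cells carrying HIG-tagged alpha-DG that lacks glycosylation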
PG9 bind confirm – binders of anti-gp120 antibody PG9, confirmation, biochemical, TR-FRET | shares compounds with PG9 binder | TR-FRET PG9 antibody binding | inhibition, % at 6.7 µM | 1,500 compounds, 90% hits; in the data active means inhibition above about 9%
PGV04 Ab binding – binders of control antibody PGV04, counter-screen for PG9 antibody binder project, biochemical, TR-FRET, distinct HIV envelope site; TR-FRET PGV04 antibody-gp120 binding; 1,500 compounds, 95% hits; AID 651604, 2012; inhibition, % at 6.7 µM; shares compounds with PG9 binder; in the data active means inhibition above about 9.5%
PG9 bind DR – small-molecule binders of antibody PG9, dose response, biochemical, TR-FRET, HIV-1 gp120 antibody; IC50, µM; 95 tested, under 10 active; shares compounds with PG9 binder; TR-FRET PG9 antibody-gp120 binding inhibition; in the data active means IC50 below about 10 µM
PGV04 DR counter – binders of control antibody PGV04, dose response, counter-screen for PG9 antibody binder project, biochemical, TR-FRET, distinct HIV envelope site; shares compounds with PG9 binder; TR-FRET binding to control antibody PGV04; IC50, µM; 95 compounds, 20% hits
PG126 binding DR – binders of control antibody PG126, dose response, counter-screen for PG9 antibody binder project, biochemical, TR-FRET, distinct HIV envelope site. shares compounds with PG9 binder. TR-FRET binding to antibody PG126, counterscreen. IC50, µM. 95 compounds, 20% hits. AID 651939, 2012
Of the large screens only hits and unclear results are named; the others gave an inactive call (follow-up assays come after a bar, where shown). Hits are enriched below; roughly 1.9% of the tested compounds scored in any of these assays. Unless noted, no stated cut-off is given here; in the data, active means IC50 below about 9 µM; inactive means the rest.

COc1ccc(C(=O)COC(=O)c2ccc(N(C)C)cc2)cc1	PG9 binder 15 | PG9 bind confirm 23 | PGV04 Ab binding 26
Cc1c(NC(=O)c2ncn[nH]2)cccc1-c1nc2ccccc2s1	PG9 binder 27 | PG9 bind confirm 33 | PGV04 Ab binding 51
COc1ccc(OC)c(NC(=O)CSc2nncc3ccccc23)c1	PG9 binder 13 (no result: NCF1 inh) | PG9 bind confirm inactive | PGV04 Ab binding 10
C=C(C)/C=C1/CN(Cc2ccc3c(c2)OCO3)C(=N)N1C(=O)OCc1ccccc1	none (no result: PG9 binder, ZTA DNA inh, NCF1 inh, EBNA-1 inh, aDG glyco act)
Cc1c(C(=O)N2CCN(c3ccc(F)cc3)CC2)sc2ncnc(N3CCN(c4ccccn4)CC3)c12	none (no result: NCF1 inh)
Cc1cccc(-n2c(-c3ccco3)n[nH]c2=S)c1	PG9 binder 14 | PG9 bind confirm 17 | PGV04 Ab binding 20
C#CC1(O)C2C=C(OC)C(=O)C1C(c1ccccc1)C2C (stereo not given)	none (no result: PG9 binder, ZTA DNA inh, NCF1 inh, EBNA-1 inh, aDG glyco act)
COc1ccc(-c2cc(C(=O)Nc3cc(C)on3)no2)cc1	none
CC(C)Oc1ccc(C(=O)Nc2ccc(NC(=O)c3ccco3)c(Cl)c2)cc1	PG9 binder 11 | PG9 bind confirm 16 | PGV04 Ab binding 23
O=C(CSc1nnc2ccccn12)Nc1cccc(-c2nc3ccccc3s2)c1	PG9 binder 8.9 | PG9 bind confirm 13 | PGV04 Ab binding 25
CCCc1nc2ccccc2c(=O)n1CC(=O)c1ccc(OC)cc1	PG9 binder 10.0 (no result: NCF1 inh) | PG9 bind confirm 11 | PGV04 Ab binding 15
O=C1CC(=O)N(Cc2ccco2)C(=O)N1	none
CC(C)COc1ccc(C(=O)Nc2ccc(NC(=O)c3ccco3)c(Cl)c2)cc1	none
COc1ccc(NC(=S)NCCC2=CCCCC2)cc1OC	none
Cc1ccc2c(c1)C(CS(=O)(=O)NC1CCCC1)NC2 (stereo not given)	none (no result: PG9 binder, ZTA DNA inh, NCF1 inh, EBNA-1 inh, aDG glyco act)
Cc1ccc(-c2ccc(SCC(=O)Nc3ccc4c(c3)OCCO4)nn2)cc1	none
CCOc1ccccc1-c1nc(C(N)=O)c2[nH]c(=O)n(-c3ccccc3)c2n1	PG9 binder 19 | PG9 bind confirm 28 | PGV04 Ab binding 58
Cc1onc(-c2ccccc2)c1C(=O)N/N=C/c1ccco1	none
Cc1ccc(NC(=O)Cn2cc(C(=O)C3CC3)c3ccccc32)cc1	PG9 binder 10 (no result: NCF1 inh) | PG9 bind confirm inactive | PGV04 Ab binding 11
Cc1cc(N=Cc2c(O)ccc3cc(Br)ccc23)no1	PG9 binder 9.1 | PG9 bind confirm inactive | PGV04 Ab binding 10
CC(C)(C)NS(=O)(=O)c1ccc2nc(NC(=O)c3ccc(N4C(=O)CCC4=O)cc3)sc2c1	PG9 binder 48 | PG9 bind confirm 46 | PGV04 Ab binding 64
CC(=O)c1ccc(NC(=O)CSc2ccc(-c3ccc4c(c3)OCO4)nn2)cc1	PG9 binder 10 | PG9 bind confirm 15 | PGV04 Ab binding 29
COc1cc2c(cc1NC(=O)CSc1nnc(COc3ccccc3)n1Cc1ccco1)oc1ccccc12	none (no result: PG9 binder, ZTA DNA inh, NCF1 inh, EBNA-1 inh, aDG glyco act)
CC(C)[C@H](NC(=O)OC(C)(C)C)C(=O)N1CCC(Oc2cccnc2)CC1	none (no result: PG9 binder, ZTA DNA inh, NCF1 inh, EBNA-1 inh, aDG glyco act)
O=C(Cn1c(=O)c2cccn2c2ccccc21)NCCc1ccccc1	PG9 binder 11 (no result: NCF1 inh) | PG9 bind confirm 19 | PGV04 Ab binding 27
COc1cc(CN(C2CCCCC2C)S(=O)(=O)c2ccc(S(=O)(=O)NC3CC3)cc2)cc(OC)c1OC (stereo not given)	PG9 binder 11 | PG9 bind confirm inactive | PGV04 Ab binding inactive | PG9 bind DR inactive | PGV04 DR counter inactive | PG126 binding DR inactive
C=CCn1c(SCC(=O)Nc2ccc(-c3nc4ccc(C)cc4s3)cc2)nnc1-c1ccccc1	PG9 binder 9.6 | PG9 bind confirm 13 | PGV04 Ab binding 27
CCc1cc(=O)oc2cc(C)cc(OC(C)C(=O)NCCCN3CCOCC3)c12 (stereo not given)	none (no result: NCF1 inh)
COc1ccc2ccccc2c1C=NNC(=O)c1cc(-c2ccc(C)cc2)n[nH]1	none (no result: PG9 binder, ZTA DNA inh, NCF1 inh, EBNA-1 inh, aDG glyco act)
Cc1ccccc1NC(=O)Nc1cnccn1	none (no result: NCF1 inh)
COC(=O)c1ccc(CNC(=O)COC(=O)c2ccc(N(C)C)cc2)cc1	PG9 binder 26 | PG9 bind confirm 24 | PGV04 Ab binding 39
O=C(Cn1ccc2ccccc2c1=O)NCC1COc2ccccc2O1 (stereo not given)	PG9 binder 17 | PG9 bind confirm 21 | PGV04 Ab binding 27
O=C(O)Cn1c(=O)c2cccn2c2ccccc21	none (no result: NCF1 inh)
O=C(N[C@@H]1C[C@@H]2O[C@@H](CO)CC[C@@H]2O[C@@H]1CCc1ccc(-c2ccccc2)cc1)c1cnccn1	none (no result: PG9 binder, ZTA DNA inh, NCF1 inh, EBNA-1 inh, aDG glyco act)
CCOC(=O)C1(Cc2cccc(OC)c2)CCN(Cc2cccn2-c2nccs2)CC1	none
CC(COc1cccc(Cl)c1)CN1CCC(C(O)(c2ccccc2)c2ccccc2)CC1 (stereo not given)	none (no result: PG9 binder, ZTA DNA inh, NCF1 inh, EBNA-1 inh, aDG glyco act)
Cn1c(=N)n(CC(=O)c2cccs2)c2ccccc21	none
C[C@H](CCC(=O)O)[C@H]1CCC2C3C(=O)CC4CC(=O)CC[C@]4(C)C3CC(=O)[C@@]21C (stereo not given in full)	none (no result: PG9 binder, ZTA DNA inh, NCF1 inh, EBNA-1 inh, aDG glyco act)
CC(=O)Nc1ccc(C(CCCc2ccccc2)C2=CCCCC2)cc1 (stereo not given)	none (no result: PG9 binder, ZTA DNA inh, NCF1 inh, EBNA-1 inh, aDG glyco act)
CCC(=O)c1cn(CC(=O)Nc2ccc(C)cc2)c2ccccc12	PG9 binder 11 (no result: NCF1 inh) | PG9 bind confirm 13 | PGV04 Ab binding 18
C#CCOCCOCCOCCNc1nc(N2CCN(C(=O)CCCCCCCCCCNC(=O)Cn3cc(C[C@@H](C)O)nn3)CC2)nc(N2CCN(C(=O)CCCCCCCCCCNC(=O)[C@@H](CCC(=O)O)n3cc(CCCCCN)nn3)CC2)n1	none (no result: NCF1 inh)
Cc1ccc(NC(=O)CC2SC(=Nc3ccc(O)cc3)NC2=O)cc1 (stereo not given)	none

Screening results deposited in PubChem BioAssay by several laboratories.
